TMEM16A act: mouse TMEM16A channel activation, primary screen; 0.3% of 340,000 active; B-score at 10 µM; HEK293 TMEM16A/YFP-H148Q/I152L, iodide quench fluorescence; stronger effect = lower value;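 active means fluorescence-ratio B-score plate-corrected deviation score at least 3 library SD below zero, with starting fluorescence score within 5 deviations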;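 further: channel opened by trigger with iodide after compound preincubation; score built on the fluorescence ratio of max minus min over baseline; more negative score means more quench and so TMEM16A activation or potentiation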
Target sequence (Q8BHY3 whole entry, looked up): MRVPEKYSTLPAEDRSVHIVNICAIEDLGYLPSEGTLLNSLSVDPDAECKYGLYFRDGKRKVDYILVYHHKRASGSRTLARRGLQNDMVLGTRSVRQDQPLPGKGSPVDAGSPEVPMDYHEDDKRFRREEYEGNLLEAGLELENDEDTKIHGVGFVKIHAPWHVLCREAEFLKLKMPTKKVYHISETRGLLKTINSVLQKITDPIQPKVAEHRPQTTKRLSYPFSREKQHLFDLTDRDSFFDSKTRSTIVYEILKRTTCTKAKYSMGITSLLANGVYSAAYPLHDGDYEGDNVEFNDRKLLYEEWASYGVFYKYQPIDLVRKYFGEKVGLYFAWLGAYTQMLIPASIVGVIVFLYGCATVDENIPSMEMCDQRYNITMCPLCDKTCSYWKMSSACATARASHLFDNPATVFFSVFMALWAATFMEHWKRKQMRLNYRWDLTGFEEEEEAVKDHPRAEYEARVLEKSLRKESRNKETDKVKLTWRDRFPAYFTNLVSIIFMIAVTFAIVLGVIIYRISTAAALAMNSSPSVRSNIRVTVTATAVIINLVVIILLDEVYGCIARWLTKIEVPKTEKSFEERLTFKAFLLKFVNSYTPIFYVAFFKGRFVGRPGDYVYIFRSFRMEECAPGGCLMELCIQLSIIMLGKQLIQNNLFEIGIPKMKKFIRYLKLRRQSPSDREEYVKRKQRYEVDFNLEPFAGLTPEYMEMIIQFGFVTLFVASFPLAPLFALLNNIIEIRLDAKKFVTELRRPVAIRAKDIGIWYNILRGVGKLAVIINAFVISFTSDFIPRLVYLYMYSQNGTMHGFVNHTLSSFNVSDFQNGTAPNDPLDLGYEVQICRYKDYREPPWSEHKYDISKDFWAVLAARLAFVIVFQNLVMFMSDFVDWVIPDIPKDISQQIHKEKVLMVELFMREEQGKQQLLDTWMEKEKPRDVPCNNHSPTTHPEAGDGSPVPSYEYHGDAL
KCNK3 block: human KCNK3 channel inhibition, primary screen; O14649; CHO-KCNK3 thallium flux, FluxOR fluorescence; stronger effect = lower value; B-score at 10 µM; 0.84% of 340,000 active;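 active means B-score under library mean minus 4 SD, starting fluorescence ratio at most library mean plus 5 SD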;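 further: more negative B-score means stronger inhibition of thallium flux through KCNK3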
KCNK9 inh: human KCNK9 channel inhibition; HEK293 KCNK9, FluxOR thallium flux fluorescence; stronger effect = lower value; 1.2% of 310,000 active; AID 488922; B-score at 10 µM; Q9NPC2;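 active means ratio B-score over 3 SD below the library mean, with starting fluorescence within 5 SD of its mean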;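 further: negative B-score means less thallium flux so channel inhibition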
ANO1 block: blocks the mouse calcium-activated chloride channel TMEM16A; Q8BHY3; HEK293 TMEM16A/YFP iodide influx fluorescence, ionomycin; normalized B-score (activity score, 25-100; higher = stronger inhibition) at 10 µM; 1.2% of 310,000 active; AID 588511;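 active means ratio plate-corrected score three or more library SD toward inhibition, starting fluorescence score within five deviations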;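 further: score derived from kinetic fluorescence span divided by baseline fluorescence per well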
Kir21 block: inhibitors of mouse Kir2.1 inward-rectifier potassium channel; HEK293-Kir2.1, FluxOR thallium flux fluorescence; stronger effect = lower value; B-score at 10 µM; 0.85% of 310,000 active; AID 1672;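 active means fluorescence ratio B-score at or below minus 3 SD of library scores, with starting-brightness B-score within 2 SD, cut at about -4.2 in these data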;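 further: channel flux triggered by added potassium and thallium sulfate stimulus; B-score of peak minus minimum fluorescence over baseline after thallium stimulus; more negative B-score means stronger Kir2.1 block with less thallium influx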
KCNK9 block conf: confirmation of human KCNK9 potassium channel inhibitors; AID 492992; HEK293 KCNK9 cells, FluxOR thallium flux fluorescence; inhibition, % at 10 µM; shares compounds with KCNK9 inh; 43% of 4,900 active;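 active means thallium signal inhibited by more than 5 SD of the compound-free buffer control wells, on both duplicate plates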;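 further: 0% = assay buffer control wells without compound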
Kir2-1 spec: selectivity of KCNK9 modulators against mouse Kir2.1 | AID 492993 | shares compounds with KCNK9 inh | 4% of 4,900 active | inhibition, % at 10 µM | Kir2.1 cells, FluxOR thallium flux fluorescence;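 active means thallium signal drop more than 5 SD beyond the mean of the no-compound control wells, seen in both duplicate plates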;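 further: signal is fluorescence rise after thallium addition divided by baseline fluorescence; plate controls were assay buffer only for no effect and full block by chlorpromazine control for full effect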
KCNK9 uninduced: second counter-screen for KCNK9 modulators: effect in non-induced cells; non-induced KCNK9-HEK293, FluxOR thallium flux; inhibition, % at 10 µM; 40% of 4,900 active; shares compounds with KCNK9 inh;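 active means thallium signal drop beyond 5 SD of the untreated control mean, on both duplicate plates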;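 further: plate controls were buffer only IC0 wells for no effect and SID17386958 at its maximal inhibitory level for full effect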
Active calls of the source: *; i = inactive; x = not tested or not shown. An excerpt weighted towards active compounds, which were near 3.5% of everything screened.

SMILES | TMEM16A act | KCNK3 block | KCNK9 inh | ANO1 block | Kir21 block | KCNK9 block conf | Kir2-1 spec | KCNK9 uninduced
CCc1cc(C(=O)N2CCCC(C(=O)c3ccc(Cl)cc3)C2)no1 (configuration not stated) | i | i | i | i | -4 | i | i | i
Cc1ccccc1N1CCN(C2CCCN(C(=O)c3noc4c3CCCC4)C2)CC1 (configuration not stated) | i | i | i | i | -1.5 | i | i | i
COc1ccccc1N1CCN(Cc2ccc(-c3ccccc3[N+](=O)[O-])o2)CC1 | i | i | i | i | -0.49 | i | i | i
O=C(COC(=O)c1ccc[n+]([O-])c1)Nc1c(Br)cc([N+](=O)[O-])cc1Br | x | x | i | i | 0.88 | x | x | x
c1ccc2c(c1)OCC(c1csc3ncnc(N4CCOCC4)c13)O2 (configuration not stated) | i | i | i | i | 0.23 | x | x | x
O=S(=O)(Nc1nc(SCc2ccc(Cl)cc2)n[nH]1)c1ccc(F)cc1 | i | i | -11* | i | -10* | 28%* | 38%* | 42%*
CN(C)/C=C(/C#N)C(=O)c1cccc(Oc2ccc(C(C)(C)C)cc2)c1 | i | i | i | i | 0.47 | i | i | 42%*
COc1ccc(C)cc1Nc1n[n+](-c2ccccc2)c(-c2c(Cl)cccc2Cl)s1 | x | x | -15* | 100* | -3.5 | 64%* | 33%* | 36%*
COc1ccc(CC(=O)OCC(=O)NC2CCCC(C)C2C)cc1 (configuration not stated) | i | i | x | x | x | x | x | x
O=C(CSc1nc(Cc2ccccc2)nc2ccccc12)c1ccc2c(c1)OCCO2 | i | i | -14* | i | 0.88 | 57%* | i | 34%*
O=C(CSc1nnc(-c2ccccc2F)o1)N1CCNC1=O | i | i | x | x | x | x | x | x
Cc1ccnc(NC(=O)C23CC4CC(CC(C4)C2)C3)c1 | i | i | i | i | -0.33 | i | i | i
COc1cccc(Oc2ccc(C(F)(F)F)cc2N)c1 | i | i | -8.4* | i | 0.54 | 54%* | i | 32%*
CC1CCC(C(C)C)C(=O)/C1=C/c1ccc(N)cc1 (configuration not stated) | i | i | i | i | -0.02 | x | x | x
CC(C1CC2CCC1C2)n1c(-c2ccco2)n[nH]c1=S (configuration not stated) | i | i | -15* | i | -5.5* | 62%* | i | i
O=C(N/N=C\c1cccc(Cl)c1)c1ccc(Cn2cc(Br)c([N+](=O)[O-])n2)o1 | i | i | -16* | i | -1.4 | 68%* | i | 32%*
COC1(OC)N=C(N)C2(C#N)C(c3ccc(F)cc3)C12C#N (configuration not stated) | i | i | i | i | 1.2 | x | x | x
COc1cc(C)ccc1OCCOCCOc1cc(C)c(C)cc1Br | i | i | i | i | -1 | i | i | i
Cc1nnc(-c2ccc(N3CCOCC3)c([N+](=O)[O-])c2)o1 | i | i | x | x | x | x | x | x
CCc1ccc(-c2csc(NC(=O)C3=NN(c4ccccc4)C(=O)CC3)n2)cc1 | i | i | i | i | -1.2 | i | i | i
CC(Oc1ccc(Cl)cc1Cl)c1nc(-c2ccc(NC(=O)c3ccccn3)cc2)no1 (configuration not stated) | i | i | i | i | -1.2 | x | x | x
Cc1ccc(Cc2nnc3n(-c4cccc(C)c4)nc(C(=O)c4ccccc4)n3c2=O)cc1 | i | i | i | i | 0.16 | i | i | i
N#Cc1c(-c2ccccc2)nc(SCC(=O)N2c3ccccc3Sc3ccccc32)[nH]c1=O | i | i | i | i | 1.2 | i | i | 25%*
COc1ccc(C2C=C(Nc3ccccc3)C(=O)N2c2ccccc2)cc1OC (configuration not stated) | i | i | -11* | i | -1.4 | 62%* | i | 34%*
CC1CCCN(C(=O)c2ccc3c(c2)OCO3)C1 (configuration not stated) | i | i | i | i | -1 | x | x | x
SMILES | TMEM16A act | KCNK3 block | KCNK9 inh | ANO1 block | Kir21 block | KCNK9 block conf | Kir2-1 spec | KCNK9 uninduced
CC(C)(C)n1nnnc1C(c1cccc(C#N)c1)N1CCCCCC1 (configuration not stated) | i | i | i | i | -2.1 | x | x | x
Cc1ccc(NC(=O)C2(S(=O)(=O)c3ccc(Cl)cc3)CC2)cc1 | i | i | i | i | -0.93 | x | x | x
COCc1ccc(C(=O)N2CCCC(Nc3ccc(C(C)C)cc3)C2)s1 (configuration not stated) | i | i | i | i | -0.93 | i | i | i
O=C(CSc1nnnn1-c1ccccc1)NCc1cccs1 | i | i | i | i | -0.06 | x | x | x
COc1ccc([N+](=O)[O-])cc1NC(=O)C(C)Sc1nc(-c2ccccc2)cs1 (configuration not stated) | i | i | -8.1* | i | -1.6 | i | i | 31%*
COc1ccc(CNC(=O)c2cccc(-c3ccc(C)c4ccccc34)n2)cc1 | i | i | i | i | 0.22 | i | i | i
O=C(COC(=O)c1ccccc1C(=O)c1ccccc1)Nc1ccc(SC(F)F)cc1 | i | i | -12* | 100* | 0.28 | i | i | 32%*
NC(=O)c1sc(-c2ccsc2)cc1NS(=O)(=O)c1ccc(C(F)(F)F)cc1 | i | i | i | i | 0.58 | i | i | i
O=C(NCc1ccco1)c1cc2cc(Br)ccc2o1 | i | i | i | i | -1.4 | x | x | x
COc1cc(C(CCN2CCN(c3ccccc3)CC2)c2c(OC)cc(OC)c3c(C)cc(=O)oc23)cc(OC)c1OC (configuration not stated) | i | i | i | i | -0.05 | i | i | i
Cc1ccc(C)c(OCC(O)CN2CCN(CCN3C(=O)c4cccc5cccc(c45)C3=O)CC2)c1 (configuration not stated) | i | i | i | i | -0.29 | i | i | i
C#Cc1cccc(C(=O)N2CCCC(C(=O)c3ccc(OC)cc3C)C2)c1 (configuration not stated) | i | i | i | i | -4.3* | i | i | i
CN1CCN(CCCNC(=O)c2ccc(CSCc3cccc(Cl)c3)o2)CC1 | x | x | i | i | -1.9 | x | x | x
O=C(Nc1ccncc1)Nc1ccccc1Cl | i | i | i | i | -0.79 | x | x | x
Cc1c(C)n(C(=O)CN2CCN(c3ccccn3)CC2)c2ccccc12 | i | i | i | i | 0.14 | i | i | i
Cc1cc(C)n(-c2nc3ccccc3nc2N2CCN(C(=O)c3ccccc3)CC2)n1 | i | i | i | i | -1.5 | i | i | i
Cc1cc(C)n2nc(-c3ccc(Cl)cc3)cc2n1 | i | i | i | i | -0.15 | x | x | x
CCOC(=O)CSC1=C(C#N)C(=O)NC(c2ccc(OC)cc2)S1 (configuration not stated) | i | i | i | i | 0.07 | x | x | x
CS(=O)(=O)N1CCN(Cc2ccccc2C(F)(F)F)CC1 | i | i | i | i | 0.95 | x | x | x
